Screening results deposited in PubChem by National Center for Advancing Translational Sciences (NCATS).
Pf growth 48h = P. falciparum growth inhibition at 48 hours (one generation); P. falciparum luciferase growth in erythrocytes, 48 h; Potency, µM (highest dose often 28.7 µM), for the others: at the highest dose activity change, negative = inhibition, usual class: inhibitors; actives 5.9% (n = 310,000); AID 504832; active = well fitted inhibition curve with a large enough effect; inconclusive = small, poorly fitted or top-dose-only effect, or another doubt; inactive = no such curve, though single readings can be large or run the other way; note: potency is the fitted concentration of half-maximal effect; % is set by controls: 0 for no effect and ±100 for the full control effect
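Cell-based growth assay: transgenic P. falciparum expressing firefly luciferase, cultured in red cells within RPMI 1640 containing 0.5% w/v Albumax, 24 mM bicarbonate and gentamycin. A drop in luciferase activity indicates inhibition.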
Cycloheximide cs = counter-screen for Shiga toxin inhibitors: cycloheximide protein synthesis inhibition; AID 2314; cell reporter, cycloheximide protein synthesis inhibition counterscreen; max response, %; actives 12% (n = 300,000); in the data active = max response mostly above about 13%, no sharp cut-off; inactive = mostly below about 14%; note: read at 38.3 µM for the half of the compounds with a filed dose; 0% is about no effect
Shiga toxin inh = Shiga toxin inhibition; Vero cells, Shiga toxin protein synthesis inhibition reporter; inhibition, % at 38.7 µM; actives 9.2% (n = 290,000); AID 2315; in the data active = inhibition mostly above about 28%, no sharp cut-off; inactive = mostly below about 43%; note: 0% is about no effect
NS1 function inh = blocks influenza NS1 protein function. Potency, µM (highest dose often 46.1 µM), for the others: at the top dose activity, positive = more growth. actives 0.4% (n = 270,000). AID 2326; note: potency is the fitted concentration of half-maximal effect; actives are rising curves; nearly all actives have a fitted effect of over 50% in size
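Read-out: OD600 growth recovery of NS1-expressing budding yeast. Cells grown overnight at 30C in -URA glucose medium, washed, resuspended and diluted 1:100 in 2% galactose assay medium, pH 6.0. Same strain lacking NS1 served as positive control.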
SARS PLpro yeast = inhibitors of SARS-CoV papain-like protease in yeast; S. cerevisiae expressing SARS-CoV PLpro, growth rescue; Potency, µM (titrated, usually from 32.9 µM), inactives show top-dose activity, positive = growth rescue, actives largely listed as activators; actives 0.19% (n = 330,000); note: potency is the fitted concentration of half-maximal effect; 0% is about no effect; nearly all actives have a fitted effect of over 55% in size
Pf growth 96h = inhibits malaria parasite growth, 96 h; P. falciparum luciferase reporter growth, 96 h; Potency, µM (top dose mostly 28.7 µM), without a hit: at the highest dose activity change, negative = inhibition, hits mostly inhibitors; actives 6.9% (n = 320,000); active = well fitted inhibition curve with a large enough effect; inconclusive = small, poorly fitted or top-dose-only effect, or another doubt; inactive = no such curve, though single readings can be large or run the other way; note: potency is the fitted concentration of half-maximal effect; % is set by controls: 0 for no effect and ±100 for the full control effect
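Infected RBCs, 2% Hct / 0.05% parasitemia final; luciferase-reporter P. falciparum; cpd 96 h, 37 C, 5% CO2; luciferase detection reagent; luminescence.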
* marks the source's active call; other numbers are inactive results; i = inactive; ? = inconclusive; . = no result shown; [ ] = another dose, or the depositor's remark. Most compounds without a hit are left out; they make up all but 21% or so of the library. Unless noted, calls come from the whole dose curve.

SMILES	Pf growth 48h	Cycloheximide cs	Shiga toxin inh	NS1 function inh	SARS PLpro yeast	Pf growth 96h
O=C1NC(c2ccc(Br)cc2)Nc2sc3c(c21)CCC3 (centres undefined)	5%	15	23	0%	-3%	19%
CS(=O)(=O)Nc1ccccc1C(=O)Nc1ccc2c(c1)OCCO2	33%	15*	46	-9%	-3%	53%
CC(=O)N1CN(C2CC(C)(C)NC(C)(C)C2)Cc2c1sc1c2CCCC1	12µM*	-1	-2	-9%	-12%	12µM*
O=C(COc1ccc2ccccc2c1)NC1=NCCS1	166%	43*	107*	-9%	-5%	.
NC(=O)c1cc[n+](CC2=C(C(=O)O)N3C(=O)[C@@H](NC(=O)[C@@H](c4ccccc4)S(=O)(=O)[O-])[C@H]3SC2)cc1	.	.	.	-12%	.	.
CCOC(=O)C1=C(O)c2ccccc2C(=O)/C1=C\c1ccc(C)cc1	2.9µM*	-1	16	-38%	-34%	4.1µM*
COC(=O)c1ccc(COn2nnc3ccccc32)cc1	306%	39*	97*	.	-7%	295%
CCc1ccc(NC(=O)c2ccc3ncsc3c2)cc1	138%	44*	68*	-62%	5%	i
O=C(Nc1ccc2oc(-c3cccnc3)nc2c1)c1ccc([N+](=O)[O-])o1	?	32	34	-3%	-1%	?
CC(C)C(=O)c1cn(CC(=O)NCc2ccc3c(c2)OCO3)c2ccccc12	12µM*	4	16	3%	16%	-18%
CCNc1nc(NC(C)(C)C)nc(N2CCCCC2)n1	?	-3	23	-45%	-1%	33%
CCCOc1ccc(CC(=O)NCCc2ccccc2)cc1OC	9%	-2	.	-10%	2%	?
CCCCCOc1ccc(/C=C/c2c([N+](=O)[O-])c(=O)n(C)c(=O)n2C)cc1	12µM*	10	-12	1%	-2%	?
C=CCOn1c(=O)c(-c2cc3ccccc3o2)[n+]([O-])c2ccccc21	?	38*	120*	-10%	-9%	?
Cc1ccc(NC(=O)C2CCN(S(=O)(=O)c3c(C)noc3C)CC2)cc1C	?	12	8	.	1%	?
O=C(NC1=NCCS1)c1sc2ccccc2c1Cl	47%	47*	93*	-5%	-26%	35%
COCC1CCN(Cc2cn[nH]c2-c2ccc(OC)c(F)c2)C1 (centres undefined)	-12%	7	-6	6%	0%	14%
CNC(=O)c1c(NC(=O)c2ccc(S(=O)(=O)N(C)c3ccccc3)cc2)sc2c1CCN(C(C)C)C2	0.59µM*	-4	-9	?	9%	?
CC(=O)c1cccc(OCc2cc(C(=O)N(C)Cc3ccc(C)o3)no2)c1	5%	22*	79*	-2%	-6%	3%
Cc1ccc(C(=O)NCC(=O)NC2CCCC2)cc1	10%	3	17	2%	-1%	-21%
Cc1ccccc1OCc1nc(-c2ccc(NC(=O)c3cccs3)cc2)no1	?	50*	154*	-7%	-15%	?
O=c1c2[nH]c3ccccc3c2ncn1CCC1=CCCCC1	36%	-1	36	1%	3%	16%
Cc1ccsc1C(=O)N1CCCC(CCC(=O)N2CCN(c3ccccn3)CC2)C1 (centres undefined)	?	-2	-7	-2%	1%	-14%
CCCN1CCC(=O)N(CCSc2ccc(Br)cc2)CC1	.	35*	56*	.	.	.
c1ccc(C(CN2CCOCC2)c2ccccc2)cc1	0%	2	-11	2%	2%	8.3µM*
SMILES	Pf growth 48h	Cycloheximide cs	Shiga toxin inh	NS1 function inh	SARS PLpro yeast	Pf growth 96h
Cc1cccc(CS(=O)(=O)c2ncc(Cl)c(C(=O)Nc3nnc(C(C)C)s3)n2)c1	?	54*	45*	18%	?	?
COc1cc(Br)cc2cc(C(=O)N3CCOCC3)c(=O)oc12	39%	1	-12	20%	3%	3.3µM*
Cc1cc(N2CCCC(C(=O)Nc3ccc4c(c3)CCC4)C2)n2ncnc2n1 (centres undefined)	-19%	-3	-3	2%	3%	16%
COc1ccccc1NC(=O)Nc1nc(CC(=O)Nc2ccc(N(C)C)cc2)cs1	50%	.	.	.	-4%	?
O=C(c1ccccc1)C(c1ccccc1)c1ccccc1	?	.	.	.	0%	?
O=C(Nc1ccccc1F)c1cc2c(s1)-c1ccccc1S(=O)(=O)C2	17%	-2	24	3%	-3%	26%
Cc1nn(-c2ccccc2)c(N)c1N=Nc1ccc2ccccc2c1	87%	39*	56*	-12%	-77%	91%
COc1ccc(C(=O)CC(=O)c2ccc(OC)cc2)cc1	-4%	26*	33	-9%	0%	0%
O=S(=O)(Nc1ccc(N2CCOCC2)cc1)c1c(F)cc(F)cc1Br	-15%	-4	-16	0%	14%	4%
O=C(C[C@H]1C[C@H](C(=O)N2CCOCC2)[C@@]2(CCC3CCCC3)c3[nH]c4cc(-c5ccco5)ccc4c3CCN2C1=O)NCCc1ccccn1	.	.	.	.	0%	.
O=S1(=O)N[C@H](c2ccccc2)C[C@H](c2ccc(C(F)(F)F)cc2)O1	34%	-2	-6	-5%	0%	-23%
CC(=O)Nc1ccc(NC(=O)CSc2ncc(C(=O)Nc3ccccc3)c(=O)n2C)cc1	14%	.	.	.	-1%	13%
COc1cc(C(=O)NCCc2ccc(S(N)(=O)=O)cc2)ccc1OCc1c(C)noc1C	?	.	.	.	-1%	?
CC(C)CC(=O)Nc1ncc([N+](=O)[O-])s1	93%	41*	84*	-7%	0%	97%
COc1ccc(Nc2ncc(C#N)c(N)n2)c(OC)c1	34%	20*	70*	-33%	-2%	26%
CCC(C)Sc1ccc(-c2nc3cnccn3c2NC2CCCCC2)cc1 (centres undefined)	7.4µM*	.	.	.	-1%	7.4µM*
